Data from PubChem BioAssay AID2061313 (National Center for Advancing Translational Sciences (NCATS), 2025).
Inconclusive results are not listed. Active and inactive are the calls of the source. Calls come from the whole dose curve; as a rule, active = well fitted curve in the direction sought with a large enough effect; inconclusive = small, poorly fitted or top-dose-only effect, or another doubt; inactive = no such curve, though single readings can be large or run the other way.

Molecular target: Aldehyde dehydrogenase 1A1 (Homo sapiens) (UniProt P00352)
Assay: qHTS for Inhibitors of the Aldehyde Dehydrogenase Family (ALDH1A1) Validation screens
Settings: fluorescence; Potency: ALDH1A1 inhibition validation qHTS; series mostly up to 39.8 µM

| SMILES | Potency |
| --- | --- |
| O=c1c(-c2ccc(O)cc2)coc2cc(O[C@@H]3O[C@H](CO)[C@H](O)[C@H](O)[C@H]3O)ccc12 | inactive |
| CC(C)N(CCC(=O)c1ccc2ccccc2c1)Cc1ccccc1 | 0.0708 µM (active) |
| CC(C)(C)c1ccc(S(=O)(=O)/C=C/C#N)cc1 | 0.0891 µM (active) |
